# Neddyl block = inhibitors of cullin neddylation, primary screen, biochemical, TR-FRET, uHTS, NAE and Ubc12. NEDD8-conjugating enzyme Ubc12 (Homo sapiens) + NEDD8-activating enzyme E1 regulatory …. inhibition, % at 25 µM. 360,000 compounds, 0.58% hits; in the data active means inhibition above about 36%
# GC-A act = GC-A stimulated cGMP production enhancers – HEK293 GC-A cells, cGMP TR-FRET, EC30 ANP, primary screen | 370,000 compounds, 0.14% hits | activation, % at 10 µM | 0% at EC30 ANP, 100% saturating ANP | Atrial natriuretic peptide receptor 1 (Homo sapiens), P16066; in the data active means activation above about 40%
# NOD2-RIPK2 inh = NOD2-RIPK2 binding disruptors in cells, primary screen, fluorescence, CHO cells, BLA complementation. Receptor-interacting serine/threonine-protein kinase 2 (Homo sapiens), O43353. CCF4 ratio. inhibition, % at 4.98 µM. 360,000 compounds, 0.38% hits; in the data active means inhibition above about 21%
# GC-B act = human GC-B receptor activators, primary screen, HEK293 GC-B cells, cGMP TR-FRET, EC30 CNP; Atrial natriuretic peptide receptor 2 (Homo sapiens), P20594; AID 1920062, 2024; 370,000 compounds, 0.11% hits; 0% at EC30 CNP, 100% saturating CNP; activation, % at 10 µM;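 active means activation at 10 µM reaching about 35% in either raw or pattern-adjusted values, limit read from the data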
# TLR9-MyD88 block = inhibitors of TLR9-MyD88 association in cells, primary screen, cell-based, CHO, BLA complementation, fluorescence. 340,000 compounds, 0.21% hits. Toll-like receptor 9 (Homo sapiens) + Myeloid differentiation primary response protein …. inhibition, % at 4.98 µM. CCF4 FRET ratio. AID 504734, 2011;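 active means inhibition above the mean over all tested compounds plus 3 SD, cut at about 21% in these data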
# TLR4-MyD88 BLA = inhibitors of TLR4-MyD88 association in cells, primary screen, cell-based, HeLa CL3-4, BLA complementation, FRET ratio | inhibition, % at 8.4 µM | AID 861, 2007 | 200,000 compounds, 0.18% hits | HeLa CL3-4 TLR4/MyD88 BLA complementation; in the data active means inhibition above about 25%
# Neddyl conf = blockade of NEDD8 conjugation to cullin – biochemical, TR-FRET, single concentration, confirmation; shares compounds with Neddyl block; TR-FRET cullin neddylation biochemical assay; calls only at 25 µM; 1,800 compounds, 13% hits; AID 652217, 2013; in the data active means inhibition above about 40%;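 further: neddylation substrate is the cullin 1 ring ligase complex with SKP2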
# Numbers stand for hits; – = inactive; · = no result given; + = active, no number. Sampled rows, rich in hits. Any-hit rate of the full collection: about 1.2%.
SMILES,Neddyl block,GC-A act,NOD2-RIPK2 inh,GC-B act,TLR9-MyD88 block,TLR4-MyD88 BLA,Neddyl conf
CC1CCN(S(=O)(=O)c2ccc3c(c2)C(=NO)c2cc(S(=O)(=O)N4CCC(C)CC4)ccc2-3)CC1,39.0,–,–,–,–,–,–
COc1cc(O)c(C(CC(=O)N2CC(C)OC(C)C2)c2ccc3c(c2)OCO3)c(OC)c1 (configuration not stated),·,–,·,–,·,·,·
CCc1ccc(N(C(=O)c2snc(C(N)=O)c2N)C(C(=O)NC2CCCC2)c2ccco2)cc1 (configuration not stated),41,–,–,–,–,·,–
Nc1ccc(C(=O)Nc2ccc3c(O)cc(S(=O)(=O)O)cc3c2)cc1,–,–,–,–,–,·,·
O=C(O)c1cccc(N2CCCC2=O)c1,–,–,–,–,–,–,·
O=C(c1ccc2c(c1)OCO2)N1CCC(Oc2cccnc2)CC1,·,–,·,–,·,·,·
CC(C)C[C@H]1COc2cccc(F)c2S(=O)(=O)N1Cc1cn(CCC2OCCO2)nn1,·,–,·,–,·,·,·
Cc1ccc(NC(=O)c2ccc(Cl)c(N3C(=O)C=CC3=O)c2)cc1,–,–,51,–,–,–,·
COC(=O)c1ccc(CNC(=O)COC(=O)/C=C/c2cccc(OC)c2)cc1,46.0,–,–,–,–,·,–
Nc1c(C(=O)N2CCCCC2)sc2nc3c(cc12)CCCC3,–,–,–,–,–,·,·
COc1cc(C(=O)Nc2sc3c(c2C(=O)O)CCC3)cc(OC)c1OC,40.8,–,–,–,–,·,·
COC(=O)[C@]12C[C@H](CC(=O)N3CCN(C(=O)C4CC4)CC3)C(=O)N(CCc3ccc(OC)c(OC)c3)C1=C[C@H](C1CCCC1)O[C@@H]2C,·,–,·,–,·,·,·
Cc1cc(N)c2cc(NC(=O)/C=C/c3ccccc3Cl)ccc2n1,42,·,–,·,–,·,·
CC(=O)Nc1cccc(C(C)C2=CCCCC2)c1 (configuration not stated),·,–,·,–,·,·,·
Cc1c(C(=O)Nc2ccc(S(N)(=O)=O)cc2)oc2ccc(Cl)cc12,44,–,–,–,–,–,–
CCN(CC(=O)Nc1c(C(=O)OC)[nH]c2ccc(Cl)cc12)c1ccc2c(c1)OCO2,–,–,–,–,–,–,·
CCOc1cc(/C=C(/C#N)c2nc3ccccc3[nH]2)ccc1OCc1ccc(C(=O)O)o1,38.4,–,–,–,–,–,–
Cc1cccn2c(=O)c3cc(C(=O)N4CCN(Cc5ccccc5)CC4)sc3nc12,65,–,–,–,–,·,+
COC(=O)c1ccc2nc(-c3cccc(Br)c3)c(Cc3ccccc3OC)n2c1,–,–,–,–,·,·,·
NC(=O)c1ccc[n+]([C@H]2O[C@@H](COP(=O)([O-])OP(=O)(O)OC[C@H]3O[C@@H](n4cnc5c(N)ncnc54)[C@H](O)[C@@H]3O)[C@H](O)[C@@H]2O)c1,52,·,–,·,–,·,·
CN(C)c1nc(N)nc(-c2cccnc2)n1,–,–,–,–,–,–,·
O=C1CCCN1CCC1CCN(C2CC(=O)N(c3ccc(Cl)cc3)C2=O)CC1 (configuration not stated),–,–,22,–,–,–,·
Cc1ccc(C2=CC(c3ccccc3)n3ncnc3N2)c(C)c1 (configuration not stated),–,–,–,–,–,·,·
CC(C)n1ncc2c(C(=O)NCCOc3ccccc3F)cc(C3CC3)nc21,44,–,–,–,–,·,–
CCOC(=O)CSc1ncnc2c1sc1nc(N3CCOCC3)c3c(c12)CCCC3,–,–,–,36,–,–,·
SMILES,Neddyl block,GC-A act,NOD2-RIPK2 inh,GC-B act,TLR9-MyD88 block,TLR4-MyD88 BLA,Neddyl conf
CCN(CC)CCNc1nc(-c2ccco2)c2c(c1C#N)CC(C)(C)OC2,·,–,–,–,–,–,·
O=S1(=O)N=C(Oc2cccc3ccccc23)c2ccccc21,42,–,–,–,–,–,–
CCCn1c2c(c(=N)c3c1CCC3)CCC2,–,–,–,–,–,·,·
CCc1nc2c(OCc3ccc(C(F)(F)F)cc3)cccn2c1N(C)C(=O)c1ccncc1,–,–,–,–,·,·,·
COc1ccc(C(=O)CSc2nnc(-c3n[nH]c4c3CCC4)n2N)cc1OC,·,–,·,44,·,·,·
COc1cccc(/C=N/Nc2ncc(C)c(=O)[nH]2)c1OC,40,–,–,–,–,·,–
Nc1c(C(=O)NCc2ccc(Cl)cc2)sc2nc3c(c(C(F)(F)F)c12)CCC3,–,–,–,–,–,–,·
Nc1ccc(C(=O)N/N=C/c2cn(Cc3cccc(F)c3)c3ccccc23)cc1,43.5,–,–,–,–,·,–
COc1cc2sc(-c3ccc(S(C)(=O)=O)cc3)c(C#CCO)c2cc1OC,50,–,–,–,–,·,+
O=C(O)c1cccc(N2CCCC2)c1,39,–,–,–,–,–,·
COC(=O)C1CN(C2CCCC2)CCS(=O)(=O)N1Cc1cn(Cc2ccc(Cl)cc2)nn1 (configuration not stated),·,–,·,–,·,·,·
CN(C(=O)COC(=O)c1ccc(-c2ccc(O)cc2)cc1)C1CCS(=O)(=O)C1 (configuration not stated),38,–,–,–,–,·,–
COc1ccccc1-n1c(-c2ccc(NS(C)(=O)=O)cc2)n[nH]c1=S,41,–,–,–,–,–,–
CN1CCCCc2c1nc1c(c2N)CCCC1,39,–,–,–,–,–,–
Cc1cccc(C(=O)N2CCN(c3ccc(N4CCOCC4)nn3)CC2)c1,·,–,–,–,–,·,·
COC(=O)c1ccc(S(=O)(=O)N2CCC(NC(=O)CCc3ccccc3)CC2)cc1,·,–,·,–,·,·,·
Cc1ccc(S(=O)(=O)c2ccc(C)cc2)cc1,–,–,–,–,–,–,·
O=C(COC(=O)CC1CCCC1)Nc1ccc(Cl)cc1,–,–,–,–,–,·,·
S=C(c1ccc(-c2cccc(Cl)c2)o1)N1CCCCC1,–,–,–,–,–,–,·
COc1ccc2nc(NC(=O)c3c(C)noc3C)sc2c1,33,–,–,–,–,·,–
CNc1ccccc1/C(O)=C(\C#N)C(=O)NCc1cccc2ccccc12,·,–,·,–,·,·,·

# Source: PubChem (several laboratories)
